Experiment [1] can be described thus: qHTS of pediatric cancer cell lines to identify multiple opportunities for drug repurposing: Primary screen for DAOY cells (AID 1347090). Further: nearly all actives have a fitted effect of over 55% in size. Further: potency means the concentration at half of the fitted maximal effect.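 On activity change, negative = cytotoxic: series mostly up to about 46 µM; plate controls were DMSO for no effect and bortezomib for full effect.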 In short, it runs like this: (§1)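 Viability measured as metabolically active cells via CellTiter-Glo luminescence following 48 hours of compound exposure, 11-point dilutions in confirmatory testing. 500-1,000 cells/well plated 5 hours before dosing; controls were DMSO and 2.3 µM bortezomib.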
A general note: qHTS replaces the single test concentration by a dilution series.

Experiment [2] can be described thus: qHTS of pediatric cancer cell lines to identify multiple opportunities for drug repurposing: Primary screen for SJ-GBM2 cells (AID 1347091).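 On activity change, negative = cytotoxic: plate controls were DMSO neutral control for no effect and bortezomib for full effect.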 In short, it runs like this: as §1
The nature of experiment [3]: qHTS of pediatric cancer cell lines to identify multiple opportunities for drug repurposing: Primary screen for SK-N-MC cells (AID 1347093). Further: potency means the concentration at half of the fitted maximal effect.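 On activity change, negative = cytotoxic: series mostly up to about 46 µM; plate controls were DMSO neutral control for no effect and bortezomib for full effect.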 In short, it runs like this: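 Metabolically active cells were quantified by ATP-dependent luminescence (CellTiter-Glo, 15 min at room temperature) following 48 h treatment. Cells had been plated at 500-1,000 per well and settled for 5 h beforehand.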

Experiment [4] in a line: qHTS of pediatric cancer cell lines to identify multiple opportunities for drug repurposing: Primary screen for BT-37 cells (AID 1347094). Further: potency means the concentration at half of the fitted maximal effect.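 On activity change, negative = cytotoxic: series mostly up to about 57 µM; plate controls were DMSO for no effect and bortezomib for full effect.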 In short, it runs like this: (§2)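 Cells seeded at 500-1,000 cells/well in growth media, rested 5 hours at 37 degrees C, 5% CO2, then dosed; MIPE compounds at 11-point (from 0.78 nM) and NPC at 8-point (from 0.59 nM) final concentrations. Viability by CellTiter-Glo luminescence after 48 hours.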

Experiment [5] is described as follows: qHTS of pediatric cancer cell lines to identify multiple opportunities for drug repurposing: Primary screen for U-2 OS cells (AID 1347096). Further: nearly all actives have a fitted effect of over 50% in size.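 On activity change, negative = cytotoxic: plate controls were DMSO wells for no effect and bortezomib positive control wells for full effect.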 In short, it runs like this: (§3)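 Viability after 48 h compound treatment at 37C, 500-1,000 cells/well, read as ATP luminescence with CellTiter-Glo. Primary screens used 11-point (MIPE, 0.78 nM-46 µM) or 8-point (NPC, 0.59 nM-46 µM) final concentrations; follow-up screens used 11-point dilutions.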

Experiment [6] in a line: qHTS of pediatric cancer cell lines to identify multiple opportunities for drug repurposing: Primary screen for Saos-2 cells (AID 1347097). Further: nearly all actives have a fitted effect of over 40% in size. Further: potency means the concentration at half of the fitted maximal effect. On activity change, negative = cytotoxic: on the % scale 0 is the no-effect control and ±100 the full control effect. The gist of the method:
as §2

Experiment [7] is described as follows: qHTS of pediatric cancer cell lines to identify multiple opportunities for drug repurposing: Primary screen for SK-N-SH cells (AID 1347098). Further: nearly all actives have a fitted effect of over 65% in size.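 On activity change, negative = cytotoxic: DMSO served as neutral control and bortezomib at 2.3 µM as positive control; on the % scale 0 is the no-effect control and ±100 the full control effect.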 The gist of the method: (§4)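 Cells (500-1,000/well) rested 5 h, then received compounds for 48 h; metabolically active cells were measured by CellTiter-Glo luminescence. Final concentrations spanned up to 46 µM (MIPE, 11-point) or 0.59 nM-46 µM (NPC, 8-point) in primary screens, 11-point in follow-ups.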

Experiment [8] in a line: qHTS of pediatric cancer cell lines to identify multiple opportunities for drug repurposing: Primary screen for LAN-5 cells (AID 1347100). Further: potency means the concentration at half of the fitted maximal effect.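 On activity change, negative = cytotoxic: plate controls were DMSO neutral control for no effect and bortezomib positive control for full effect.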 In short, it runs like this:
as §3

The nature of experiment [9]: qHTS of pediatric cancer cell lines to identify multiple opportunities for drug repurposing: Primary screen for Rh18 cells (AID 1347102). Further: on the % scale 0 is the no-effect control and ±100 the full control effect; nearly all actives have a fitted effect of over 65% in size. The gist of the method: as §3
A short description of experiment [10]: qHTS of pediatric cancer cell lines to identify multiple opportunities for drug repurposing: Primary screen for OHS-50 cells (AID 1347103). Further: nearly all actives have a fitted effect of over 40% in size.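 On activity change, negative = cytotoxic: plate controls were DMSO neutral control for no effect and bortezomib positive control for full effect.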 The gist of the method: as §4
Experiment [11] can be described thus: qHTS of pediatric cancer cell lines to identify multiple opportunities for drug repurposing: Primary screen for MG 63 (6-TG R) cells (AID 1347105). Further: nearly all actives have a fitted effect of over 50% in size. Further: potency means the concentration at half of the fitted maximal effect. On activity change, negative = cytotoxic: on the % scale 0 is the no-effect control and ±100 the full control effect. The gist of the method: as §2
Experiment [12] is described as follows: qHTS of pediatric cancer cell lines to identify multiple opportunities for drug repurposing: Primary screen for control Hh wild type fibroblast cells (AID 1347106).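 Further: series mostly up to about 46 µM; on the % scale 0 is the no-effect control and ±100 the full control effect; a drop in luminescence marks cytotoxicity and a rise apparent proliferation; nearly all actives have a fitted effect of over 55% in size.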 In short, it runs like this: as §3
Experiment [13] is described as follows: qHTS of pediatric cancer cell lines to identify multiple opportunities for drug repurposing: Primary screen for A673 cells (AID 1347092). Further: nearly all actives have a fitted effect of over 45% in size. Further: potency means the concentration at half of the fitted maximal effect. The gist of the method:
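Luminescence from CellTiter-Glo, taken after 15 min at room temperature, served as the proxy for metabolically active cells following 48 h treatment. Both potency and efficacy were taken from curves fitted to the titration data.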

A short description of experiment [14]: qHTS of pediatric cancer cell lines to identify multiple opportunities for drug repurposing: Primary screen for NB-EBc1 cells (AID 1347095). Further: potency means the concentration at half of the fitted maximal effect.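 On activity change, negative = cytotoxic: plate controls were DMSO neutral control for no effect and bortezomib for full effect.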 The gist of the method: as §2
Experiment [15] in a line: qHTS of pediatric cancer cell lines to identify multiple opportunities for drug repurposing: Primary screen for NB1643 cells (AID 1347099). Further: nearly all actives have a fitted effect of over 50% in size. Further: potency means the concentration at half of the fitted maximal effect.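 On activity change, negative = cytotoxic: plate controls were DMSO neutral control for no effect and bortezomib positive control for full effect.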 The gist of the method: as §2
A short description of experiment [16]: qHTS of pediatric cancer cell lines to identify multiple opportunities for drug repurposing: Primary screen for RD cells (AID 1347104). Further: nearly all actives have a fitted effect of over 55% in size. Further: potency means the concentration at half of the fitted maximal effect. The gist of the method:
as §2

A short description of experiment [17]: qHTS of pediatric cancer cell lines to identify multiple opportunities for drug repurposing: Primary screen for Rh41 cells (AID 1347108). Further: nearly all actives have a fitted effect of over 70% in size. Further: potency means the concentration at half of the fitted maximal effect. The gist of the method: as §2
Experiment [18] is described as follows: qHTS of pediatric cancer cell lines to identify multiple opportunities for drug repurposing: Confirmatory screen for NB1643 cells (AID 1347109).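 Further: plate controls were DMSO for no effect and bortezomib for full effect; nearly all actives have a fitted effect of over 45% in size.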 In short, it runs like this: as §3
Experiment [19] is described as follows: qHTS of pediatric cancer cell lines to identify multiple opportunities for drug repurposing: Primary screen for Rh30 cells (AID 1347107). Further: series mostly up to about 46 µM; on the % scale 0 is the no-effect control and ±100 the full control effect; nearly all actives have a fitted effect of over 75% in size. In short, it runs like this:
as §3

Experiment [20] in a line: qHTS of pediatric cancer cell lines to identify multiple opportunities for drug repurposing: Primary screen for BT-12 cells (AID 1347101). Further: nearly all actives have a fitted effect of over 25% in size. In short, it runs like this: as §4

The results in this text go back to PubChem BioAssay (NCATS).

Structures are written as SMILES. Records with an inconclusive call do not appear. A number with no mark means an inactive call. Activity calls are given as the source filed them. The call rests on the fitted dose curve; in most records, active means well fitted curve in the direction sought with a large enough effect; inconclusive means small, poorly fitted or top-dose-only effect, or another doubt; inactive means no such curve, though single readings can be large; an effect the other way counts as inactive or inconclusive.

Consider `C=CC[N+]1([C@H]2C[C@H]3[C@@H]4CC[C@H]5C[C@H](O)[C@@H](N6CCOCC6)C[C@]5(C)[C@@H]4CC[C@]3(C)[C@H]2OC(C)=O)CCCC1`, for which the Potency result in experiment [1], in experiment [2], in experiment [3], in [4], in experiment [5] and in experiment [6] was “inactive” throughout. The Potency result in experiment [7], in experiment [8], in experiment [9], in experiment [10], in [11] and in [12] was “inactive” each time.
As to `CC(=O)N1CCN(c2ccc(OCc3nn(C)c(C)c3-c3cccc4c(CCCOc5cc(C)c(Cl)c(C)c5)c(C(=O)O)n(Cc5cccnc5)c34)cc2)CC1`, the Potency was 18.7 µM (active) in [1]; 14.8 µM (active) in experiment [13]; 4.18 µM (active) in [3]; 24.3 µM (active) in experiment [4]; 14.8 µM (active) in [14]; 18.7 µM (active) in experiment [6]. Further, the Potency in experiment [15] is 18.7 µM (active); in [8], 20.9 µM (active); in experiment [16] it was 18.7 µM (active); in [11] it was 29.6 µM (active); in experiment [17], 18.7 µM (active). Besides, the Potency result in [5], in [12] and in [18] was “inactive” throughout.
`CCC(=O)NCC[C@@H]1CCc2ccc3c(c21)CCO3`: the Potency result in experiment [1], in [2], in experiment [3], in experiment [4], in experiment [14] and in experiment [5] was “inactive” throughout. Also, the Potency result in [7], in experiment [15], in experiment [8], in experiment [9], in [11] and in experiment [12] was “inactive” each time. The Potency entry in [19] was “inactive”.
For the compound `CCNC(=O)Nc1ccc(Oc2ncnc(N)c2C=NOC)cc1Cl`, the Potency result in experiment [1], in experiment [4], in experiment [5], in [7], in experiment [15] and in experiment [20] was “inactive” in each case. The Potency result in [9], in experiment [10], in experiment [16], in experiment [11] and in experiment [19] was “inactive” throughout. Further, the Potency was 5.26 µM (active) in experiment [2], 4.69 µM (active) in experiment [3] and 2.64 µM (active) in experiment [14].
On to `CCCCn1c(=O)n(Cc2ccccc2F)c(=O)c2[nH]c(Cc3ccc(NC(C)=O)cc3)nc21`, for which the Potency in experiment [1] was 23.5 µM (active); in experiment [7], 27.1 µM (active); in experiment [11], 18.7 µM (active). Moreover, the Potency entry in experiment [2], in experiment [4], in experiment [5], in [6], in experiment [8] and in [9] was “inactive” throughout. For the same compound, the Potency result in experiment [18] is “inactive”.
Regarding `O=C(c1ccc(C=Cc2n[nH]c3ccccc23)cc1)N1CCNCC1`, the Potency result in [1], in [4], in experiment [5], in experiment [9] and in experiment [12] was “inactive” throughout. Moreover, the Potency in experiment [2] is 4.18 µM (active); in experiment [3] it was 1.18 µM (active); in experiment [14] it was 3.72 µM (active); in [8], 0.833 µM (active); in experiment [10], 2.17 µM (active).
As for `CN(C)c1ccc(-c2nc3ncc(Cl)c(N4CCN(CC(=O)Nc5nccs5)CC4)c3[nH]2)cc1`, the Potency entry in experiment [1], in [5], in experiment [20], in experiment [11] and in experiment [12] was “inactive” each time. Besides, the Potency in experiment [2] was 14.8 µM (active); in experiment [14] it was 2.35 µM (active); in experiment [6], 14.8 µM (active).
Regarding `CNC(=O)c1cc(COc2nnc(Nc3ccc(Cl)cc3)c3ccoc23)ccn1`, the Potency was 23.5 µM (active) in experiment [1]; 20.9 µM (active) in experiment [2]; 23.5 µM (active) in experiment [14]; 21.7 µM (active) in [10]; 23.5 µM (active) in experiment [11]. Further, the Potency result in [12] was “inactive”.
Turning to `C=CCc1cccc(C=NNC(=O)CN2CCN(Cc3ccccc3)CC2)c1O`, the Potency in experiment [1] is 18.7 µM (active); in [2], 6.62 µM (active); in experiment [3], 11.8 µM (active); in [4], 9.68 µM (active); in experiment [14], 5.9 µM (active); in [7] it was 9.61 µM (active). Besides, the Potency in experiment [20] is 24.3 µM (active); in experiment [10], 7.69 µM (active); in experiment [16] it was 16.6 µM (active); in [11], 18.7 µM (active); in [17] it was 18.7 µM (active). The Potency result in [5] and in experiment [12] was “inactive” throughout.
For `CN[C@H]1[C@@H](O[C@@H]2[C@H](O[C@@H]3[C@@H](O)[C@@H](O)[C@@H](N=C(N)N)[C@@H](O)[C@@H]3N=C(N)N)O[C@H](C)[C@@]2(O)C=O)O[C@@H](CO)[C@@H](O)[C@H]1O`, the activity change, negative = cytotoxic was 1.78% [at 9.22 µM] in [1]; -1.15% [at 9.22 µM] in experiment [13]; -4.87% [at 9.22 µM] in experiment [3]; 3.99% [at 11.5 µM] in [4]; 7.3% [at 9.22 µM] in experiment [14]; 13% [at 9.22 µM] in experiment [5]. Also, the activity change, negative = cytotoxic in [15] is 3.56% [at 9.22 µM]; in [8] it was -3.6% [at 9.22 µM]; in experiment [20], -1.02% [at 11.5 µM]; in experiment [10] it was 7.71% [at 11.5 µM]; in experiment [16] it was 1.46% [at 9.22 µM]; in [11], -18.1% [at 9.22 µM]. Besides, the activity change, negative = cytotoxic is 10.5% [at 9.22 µM] in experiment [12], 15.1% [at 9.22 µM] in experiment [19] and 17.1% [at 9.22 µM] in experiment [17].
In the case of `COc1cc2nccc(Oc3ccc(NC(=O)Nc4cc(C)on4)c(Cl)c3)c2cc1OC`, the Potency in experiment [1] was 5.9 µM (active); in experiment [2], 14.8 µM (active); in experiment [4], 24.3 µM (active); in experiment [14], 13.2 µM (active); in experiment [5], 18.7 µM (active); in [6] it was 14.8 µM (active). Besides, the Potency is 19.2 µM (active) in experiment [7]; 10.5 µM (active) in experiment [8]; 19.3 µM (active) in experiment [10]; 33.2 µM (active) in experiment [16]; 14.8 µM (active) in experiment [17].
As to `Cc1cc(OCCCS(C)(=O)=O)cc(C)c1-c1cccc(COc2ccc3c(c2)OC[C@H]3CC(=O)O)c1`, the Potency was 18.7 µM (active) in experiment [1], 26.4 µM (active) in experiment [2] and 33.2 µM (active) in experiment [6]. For the same compound, the Potency result in experiment [5], in [9], in [11] and in [12] was “inactive” throughout.
Turning to `O=C(O)c1nc(=O)[nH]c(=O)[nH]1`, the Potency entry in experiment [1], in [13], in [3], in [4], in experiment [14] and in [5] was “inactive” throughout. The Potency entry in experiment [6], in [7], in experiment [8], in [20], in experiment [9] and in experiment [10] was “inactive” in each case. The Potency entry in experiment [11], in experiment [19] and in [17] was “inactive” in each case.
As for `O=C(CC12CC3CC(CC(C3)C1)C2)Nc1cccc2nc(NCCNCCO)ccc12`, the Potency in [1] was 9.35 µM (active); in [13], 18.7 µM (active); in [3], 1.87 µM (active); in [7] it was 24.1 µM (active); in experiment [15], 13.2 µM (active); in [10], 27.3 µM (active). The Potency in [16] was 33.2 µM (active); in experiment [11] it was 14.8 µM (active). Also, the Potency entry in experiment [4], in [5], in experiment [9] and in experiment [18] was “inactive” each time.
`CCCCN(CCCC)CC(O)c1cc(Cl)cc2c1-c1ccc(Cl)cc1C2=Cc1ccc(Cl)cc1` (stereo not drawn): the Potency entry in experiment [1], in [13], in experiment [4], in experiment [14], in [5] and in experiment [6] was “inactive” each time. The Potency entry in [7], in experiment [20], in [9], in [10], in [11] and in experiment [12] was “inactive” in each case. Also, the Potency entry in [19] is “inactive”.
